The source of these data is PubChem BioAssay (NCI).

The panel holds about 83,000 compounds, 20% with a hit somewhere; the sample as a whole holds those more often.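 Treatment: one concentration, 48 hours, 96-well format. Scoring: percent growth, with anything below 10 considered active.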 Values without a mark were called inactive. The source made the active and inactive calls.

Some test systems named below: SK-MEL-2 melanoma; EKVX NSCLC; SN12C renal; UO-31 renal; TK-10 renal; ACHN renal; CAKI-1 renal; A498 renal; CCRF-CEM leukemia; MOLT-4 leukemia.
Holding throughout (assay): NCI-60 one-dose screen, 48 h (100 = growth as untreated, 0 = no growth, -100 = all killed)
Conditions in all cases: 10 µM unless noted

As to `COc1ccc(N=Nc2c(N)nn3c(-c4ccc([N+](=O)[O-])cc4)ccnc23)cc1`, the growth in the experiment with SK-MEL-2 melanoma was 106%; with EKVX NSCLC it was 97.5%; in the experiment with SN12C renal it was 92.7%; with UO-31 renal, 97.1%; with TK-10 renal, 113%; in the experiment on ACHN renal, 107%. For the same compound, the growth in the experiment on CAKI-1 renal was 88.9%; in the experiment on A498 renal, 114%; in the experiment with CCRF-CEM leukemia, 92%; with MOLT-4 leukemia, 96%.
Turning to `COc1ccc(N=Nc2c(N)nn3c(N)c(C#N)c(-c4ccccc4)nc23)cc1`, the growth in the experiment on SK-MEL-2 melanoma was 97.6%; in the experiment with EKVX NSCLC, 38.9%; in the experiment with SN12C renal, 40.8%; in the experiment with UO-31 renal it was 28.4%; in the experiment on TK-10 renal it was 57.4%; with ACHN renal, 25.7%. Also, the growth was 15.9% in the experiment on CAKI-1 renal, 113% in the experiment on A498 renal, 72.7% in the experiment on CCRF-CEM leukemia and 72.8% in the experiment on MOLT-4 leukemia.
As to `c1n[nH]cc1-c1nc2ccc3[nH]ncc3c2c2c1CC1(CCOCC1)CC2`, the growth was 24.5% with SK-MEL-2 melanoma; 55.3% with EKVX NSCLC; 28.8% with SN12C renal; 55.4% in the experiment with UO-31 renal; 29.2% in the experiment on TK-10 renal; 22.1% in the experiment with ACHN renal. For the same compound, the growth is 4.86% (active) with CAKI-1 renal, -3.86% (active) with A498 renal, 19.3% in the experiment with CCRF-CEM leukemia and 22.2% in the experiment on MOLT-4 leukemia.
Regarding `O=C1c2cccc3c(N4CCN(c5ccccc5)CC4)ccc(c23)C(=O)N1c1cccc(-c2nn(-c3ccccc3)cc2-c2nc3ccccc3s2)c1`, the growth is 106% in the experiment on SK-MEL-2 melanoma; 86.6% in the experiment with EKVX NSCLC; 103% in the experiment on SN12C renal; 68.1% in the experiment on UO-31 renal; 129% with TK-10 renal; 94.9% in the experiment with ACHN renal. Further, the growth with CAKI-1 renal is 83.3%; in the experiment with A498 renal, 126%; with CCRF-CEM leukemia, 98.8%; with MOLT-4 leukemia it was 99.4%.
For the compound `OCCn1cc(-c2nc3ccc4[nH]ncc4c3c3c2CCCC3)cn1`, the growth in the experiment with SK-MEL-2 melanoma is 43.3%; in the experiment on EKVX NSCLC, 32.8%; with SN12C renal it was 36.7%; in the experiment with UO-31 renal, 22.3%; with TK-10 renal, 16.5%; in the experiment on ACHN renal, 16.3%. Also, the growth with CAKI-1 renal was 1.75% (active); in the experiment on A498 renal, -3.55% (active); in the experiment with CCRF-CEM leukemia, 48.4%; in the experiment on MOLT-4 leukemia, 31.2%.
Consider `O=C(Nc1ccc(Br)cc1)Nc1ccc(-c2ccc3c(c2)NC(=O)/C3=C\c2ccc[nH]2)cc1`, for which the growth is 36.7% with SK-MEL-2 melanoma; 42.3% with EKVX NSCLC; 52.5% in the experiment with SN12C renal; 20.6% in the experiment with UO-31 renal; 52.3% in the experiment with TK-10 renal; 30% with ACHN renal. Also, the growth in the experiment on CAKI-1 renal was 31.1%; in the experiment on A498 renal it was 105%; in the experiment with CCRF-CEM leukemia, 25.3%; in the experiment with MOLT-4 leukemia it was 35.6%.
In the case of `Cc1ccc(C(=O)Nc2cc(-n3cnc(F)c3)cc(C(F)(F)F)c2)cc1C#Cc1cnc2cccnn12`, the growth was 40.7% with SK-MEL-2 melanoma; 74.2% in the experiment on EKVX NSCLC; 45.6% with SN12C renal; 39.9% in the experiment with UO-31 renal; 83.2% in the experiment with TK-10 renal; 59.4% in the experiment on ACHN renal. Besides, the growth is 63.1% in the experiment with CAKI-1 renal, 103% with A498 renal, 29% in the experiment with CCRF-CEM leukemia and 44.7% in the experiment with MOLT-4 leukemia.
Turning to `C=CCn1c(O)c(N=Nc2nc(-c3cc4ccccc4oc3=O)cs2)c2ccccc21`, the growth in the experiment on SK-MEL-2 melanoma is 64.4%; in the experiment on EKVX NSCLC it was 55.7%; in the experiment with SN12C renal, 90.7%; with UO-31 renal it was 101%; with TK-10 renal, 90.9%; in the experiment on ACHN renal, 78.4%. The growth in the experiment on CAKI-1 renal is 94.3%; in the experiment on A498 renal, 137%; in the experiment on CCRF-CEM leukemia, 35.8%; in the experiment with MOLT-4 leukemia, 98.3%.
`C#CCCCNCCNc1ccnc2cc(Cl)ccc12`: the growth in the experiment with SK-MEL-2 melanoma is 98.1%; in the experiment with EKVX NSCLC it was 70.3%; with SN12C renal, 74.2%; in the experiment with UO-31 renal, 60.8%; with TK-10 renal, 82.9%; in the experiment on ACHN renal, 87.7%. Also, the growth with CAKI-1 renal is 44.5%; in the experiment on A498 renal it was 108%; in the experiment on CCRF-CEM leukemia, 77.6%; in the experiment with MOLT-4 leukemia, 65.1%.
As to `COc1cc(C2CC(c3cc(OC)c(OC)c(OC)c3)=Nc3c(N)nc(N)nc3N2)ccc1Oc1nc(Nc2ccc(F)cc2)nc(N(C)C)n1` (stereo not given), the growth in the experiment on SK-MEL-2 melanoma was 82.7%; in the experiment with EKVX NSCLC it was 67.5%; in the experiment with SN12C renal it was 78.5%; with UO-31 renal, 40.3%; in the experiment with TK-10 renal, 99.8%; with ACHN renal, 68.1%. Also, the growth with CAKI-1 renal is 52.3%; in the experiment on A498 renal, 118%; in the experiment with CCRF-CEM leukemia, 26.7%; in the experiment on MOLT-4 leukemia it was 6.97% (active).
For the compound `Cc1ccc(C(=O)Nc2cc(-c3ccncc3)cc(C(F)(F)F)c2)cc1C#Cc1cnc2cccnn12`, the growth is 37.9% in the experiment on SK-MEL-2 melanoma; 64.3% in the experiment with EKVX NSCLC; 34.8% in the experiment on SN12C renal; 31.4% with UO-31 renal; 63.7% with TK-10 renal; 46.6% with ACHN renal. The growth was 40.8% in the experiment with CAKI-1 renal, 48.9% in the experiment on A498 renal, 30% in the experiment on CCRF-CEM leukemia and 31.3% with MOLT-4 leukemia.
On to `COc1c(B(O)O)cccc1-c1nc2ccc3cn[nH]c3c2c2c1CCCC2`, for which the growth is 108% in the experiment with SK-MEL-2 melanoma; 49.3% with EKVX NSCLC; 50.6% in the experiment on SN12C renal; 23.6% in the experiment on UO-31 renal; 12% in the experiment on TK-10 renal; 27.3% in the experiment with ACHN renal. Besides, the growth in the experiment with CAKI-1 renal is -11.3% (active); with A498 renal it was -2.36% (active); with CCRF-CEM leukemia, 39.6%; in the experiment on MOLT-4 leukemia, 47.7%.
In the case of `COc1sc(/C=N/NC(=O)c2[nH]c3ccc(Br)cc3c2-c2ccccc2)cc1Br`, the growth in the experiment on SK-MEL-2 melanoma was 15.4%; in the experiment with EKVX NSCLC, 13.5%; in the experiment on SN12C renal, 5.93% (active); with UO-31 renal it was 31.1%; with TK-10 renal it was 64.6%; in the experiment on ACHN renal it was 7.58% (active). Further, the growth is 15.2% in the experiment with CAKI-1 renal, 134% with A498 renal, 6.23% (active) in the experiment on CCRF-CEM leukemia and -2.1% (active) with MOLT-4 leukemia.
